MITF primary – human MITF inhibition, primary screen; inhibition, % at 2.6 µM; 650,000 compounds, 0.91% hits; AlphaScreen MITF homodimerization, bead proximity signal; in the data active = inhibition above about 50%;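 note: 0% = vehicle wells with protein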
TEAD-YAP inh – TEAD-YAP interaction inhibition. HEK-TIYL cells, TEAD-Gal4/YAP UAS-luciferase luminescence. AID 1259422. 640,000 compounds, 1.4% hits. inhibition, % at 9.12 µM; in the data active = inhibition above about 32%;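 note: 0% = median of test compound wells and 100% = reference inhibitor wells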
FBW7 activator – human FBW7 E3 ligase activation, primary screen. Q969H0. AlphaScreen FBW7–phospho-cyclin E peptide binding, activator screen. normalized activity (activation), % at 26.1 µM. 650,000 compounds, 0.13% hits. AID 1259310; in the data active = normalized activity above about 1.9%;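 note: purified mutant Fbw7 with reduced substrate affinity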
Target sequence (Q969H0 whole entry, looked up): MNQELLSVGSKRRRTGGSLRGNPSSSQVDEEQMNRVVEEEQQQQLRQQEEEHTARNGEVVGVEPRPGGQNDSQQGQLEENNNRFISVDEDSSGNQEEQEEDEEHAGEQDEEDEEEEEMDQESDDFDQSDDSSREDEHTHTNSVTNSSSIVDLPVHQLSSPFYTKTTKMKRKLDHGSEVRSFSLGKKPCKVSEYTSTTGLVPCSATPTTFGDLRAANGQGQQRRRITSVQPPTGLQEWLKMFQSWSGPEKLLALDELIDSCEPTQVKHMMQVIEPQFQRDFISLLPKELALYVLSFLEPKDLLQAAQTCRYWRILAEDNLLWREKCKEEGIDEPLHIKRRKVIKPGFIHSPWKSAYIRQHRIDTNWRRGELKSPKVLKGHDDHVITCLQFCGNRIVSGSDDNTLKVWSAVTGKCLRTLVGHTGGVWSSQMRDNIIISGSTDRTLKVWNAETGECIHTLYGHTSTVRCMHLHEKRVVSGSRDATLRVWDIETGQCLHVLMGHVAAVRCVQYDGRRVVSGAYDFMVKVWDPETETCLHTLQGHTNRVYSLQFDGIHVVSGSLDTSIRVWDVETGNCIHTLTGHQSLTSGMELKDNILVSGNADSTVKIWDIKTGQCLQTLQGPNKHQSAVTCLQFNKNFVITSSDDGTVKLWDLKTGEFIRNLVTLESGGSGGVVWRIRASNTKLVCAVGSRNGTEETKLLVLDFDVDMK
GPR151 activ – activates the human receptor GPR151 | PathHunter beta-arrestin GPR151 cells, luminescence | activation, % at 11.2 µM | 650,000 compounds, 1% hits | AID 1508602; in the data active = activation above about 4.9%;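 note: 0% = median of compound wells and 100% = cells with positive control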
Active calls of the source: *. In the library only some 3.4% were active in any assay of this set; here they are far more common.

Screening Cc1ccc(-n2nnnc2SCCN)c(C)c1 returned MITF primary 28, TEAD-YAP inh 15, FBW7 activator 0 and GPR151 activ -1.
CC1=C/C(=N/OC(=O)c2ccc([N+](=O)[O-])cc2)C(Br)C(Br)C1=O (configuration not stated) was read as MITF primary 0, TEAD-YAP inh -31, FBW7 activator 1 and GPR151 activ 0.
For CC(=O)c1ccc(NC(=O)CSc2nnc(C3CC3)n2C)cc1 the results were MITF primary 10, TEAD-YAP inh 14, FBW7 activator 0 and GPR151 activ 2.
For O=C(Nc1ccc(I)cc1)c1cc([N+](=O)[O-])ccc1Cl the results were MITF primary -18, TEAD-YAP inh 38*, FBW7 activator 0 and GPR151 activ -1.
O=C(Cn1cncn1)N/N=C/c1ccccc1Cl was read as MITF primary 12, TEAD-YAP inh 1, FBW7 activator 0 and GPR151 activ 1.
Screening O=C(Nc1ccc(O)cc1)c1ccc2ccccc2c1 returned MITF primary -2, TEAD-YAP inh 47*, FBW7 activator 0 and GPR151 activ -1.
Screening O=C1CN(C(=O)COC(=O)c2cc(-c3cccs3)nc3ccccc23)c2ccccc2N1 returned MITF primary 55*, TEAD-YAP inh 7, FBW7 activator 0 and GPR151 activ -1.
Screening CCOC(=O)c1ccc(NC(=O)c2sc(N)c(C(=O)OCC)c2C)cc1 returned MITF primary -4, TEAD-YAP inh 61*, FBW7 activator 0 and GPR151 activ 2.
Screening O=C1CSc2ccc(C(=O)NC3CCCc4ccccc43)cc2N1 (configuration not stated) returned MITF primary 2, TEAD-YAP inh 58*, FBW7 activator 0 and GPR151 activ -1.
Screening COc1cc2nc(Nc3ccccn3)nc(Nc3ccc(Oc4ccccc4)cc3)c2cc1OC returned MITF primary -6, TEAD-YAP inh -6, FBW7 activator 0 and GPR151 activ -2.
CC1(C)CC(=O)c2cc3c(N)c(C(=O)NC4CCCCC4)sc3nc2C1 was read as MITF primary 22, TEAD-YAP inh -2, FBW7 activator 2.4* and GPR151 activ 0.
For COc1ccc(/C=C/C(=O)c2cccc(OC)c2)cc1 the results were MITF primary -1, TEAD-YAP inh -16, FBW7 activator 0 and GPR151 activ -1.
COc1ccccc1N1CCN(c2c(-c3ccc(C)cc3)c(=O)c2=O)CC1 was read as MITF primary -3, TEAD-YAP inh 71*, FBW7 activator 0 and GPR151 activ 4.
Screening Nc1ccc(Oc2cccc(Oc3ccc(N)cc3)c2)cc1 returned MITF primary 6, TEAD-YAP inh 52*, FBW7 activator 0 and GPR151 activ 0.
Screening COc1ccccc1N1CCN(Cc2cc([N+](=O)[O-])c3cccnc3c2O)CC1 returned MITF primary 18, TEAD-YAP inh 14, FBW7 activator -1 and GPR151 activ -1.
`Cc1ccccc1-n1c(SCC(=O)Nc2ccc(C(F)(F)F)cc2)nc2[nH]ncc2c1=O` gave MITF primary 5, TEAD-YAP inh 37*, FBW7 activator 1 and GPR151 activ 1.
`COc1ccc(Nc2ccnc3c(-c4cnc(OC)nc4OC)cnn23)cn1` gave MITF primary 7, TEAD-YAP inh -24, FBW7 activator 0 and GPR151 activ 1.
Screening CCOc1ccc(C(=O)Oc2ccc(-c3nc4ccc(C)cc4s3)cc2)cc1Br returned MITF primary 17, TEAD-YAP inh 37*, FBW7 activator 0 and GPR151 activ -1.
Screening COc1ccc(CC(=O)Nc2ncc3ccc(-c4cn[nH]c4)cc3c2Cl)cc1 returned MITF primary 14, TEAD-YAP inh 40*, FBW7 activator 1 and GPR151 activ 1.
Screening CNC(=O)NC1OC(=O)c2c1ccc(OC)c2OC (configuration not stated) returned MITF primary -2, TEAD-YAP inh -5, FBW7 activator 0 and GPR151 activ 1.
For COc1cc2c(cc1OC)C(Nc1ccc([N+](=O)[O-])cc1)=NC1(CCCC1)C2 the results were MITF primary -7, TEAD-YAP inh -5, FBW7 activator 0 and GPR151 activ -1.
For O=C1CCCN1CCCNc1nc(NCCN2CCOCC2)c2ncn(-c3ccsc3)c2n1 the results were MITF primary 16, TEAD-YAP inh 43*, FBW7 activator 0 and GPR151 activ 0.
`Cn1c(C(=O)O)c(CC(=O)Nc2ccc3c(c2)OCCO3)c2ccccc21` gave MITF primary 21, TEAD-YAP inh 35*, FBW7 activator 0 and GPR151 activ -1.
Screening Cc1cc(OCC(=O)Nc2ccc(C(=O)OC3CCCCC3)cc2)ccc1Cl returned MITF primary 18, TEAD-YAP inh 84*, FBW7 activator 0 and GPR151 activ 2.

Screens deposited in PubChem by The Scripps Research Institute Molecular Screening Center.
